Source: PubChem BioAssay AID504523 (Broad Institute, 2011)
Among all 340,000 compounds or so, about 490 (0.14%) were called active. Cut-off read from the data, not from the text of the source: active = inhibition above about 12%; inconclusive = no clear call, values can overlap the other calls; inactive = below about 7.3%. Only a selection was taken, and actives are over-represented in it overall.

Target: Kelch-like ECH-associated protein 1 (Homo sapiens) (UniProt Q14145)
Experiment: disruptors of Keap1 binding to Nrf2 – biochemical, fluorescence polarization, single point, primary screen (AID 504523);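 note: human Keap1 Kelch domain with fluorescein labeled Nrf2 9mer peptide probe; 0% = neutral control wells and 100% = peptide positive control; higher means more block of Keap1 binding to Nrf2 peptide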
Settings: Keap1 Kelch-Nrf2 peptide fluorescence polarization, 1536-well; at 9.4 µM; stronger effect = higher value

Chain of Kelch-like ECH-associated protein 1 (Homo sapiens) (Q14145 whole entry, looked up, the tested form may be a part): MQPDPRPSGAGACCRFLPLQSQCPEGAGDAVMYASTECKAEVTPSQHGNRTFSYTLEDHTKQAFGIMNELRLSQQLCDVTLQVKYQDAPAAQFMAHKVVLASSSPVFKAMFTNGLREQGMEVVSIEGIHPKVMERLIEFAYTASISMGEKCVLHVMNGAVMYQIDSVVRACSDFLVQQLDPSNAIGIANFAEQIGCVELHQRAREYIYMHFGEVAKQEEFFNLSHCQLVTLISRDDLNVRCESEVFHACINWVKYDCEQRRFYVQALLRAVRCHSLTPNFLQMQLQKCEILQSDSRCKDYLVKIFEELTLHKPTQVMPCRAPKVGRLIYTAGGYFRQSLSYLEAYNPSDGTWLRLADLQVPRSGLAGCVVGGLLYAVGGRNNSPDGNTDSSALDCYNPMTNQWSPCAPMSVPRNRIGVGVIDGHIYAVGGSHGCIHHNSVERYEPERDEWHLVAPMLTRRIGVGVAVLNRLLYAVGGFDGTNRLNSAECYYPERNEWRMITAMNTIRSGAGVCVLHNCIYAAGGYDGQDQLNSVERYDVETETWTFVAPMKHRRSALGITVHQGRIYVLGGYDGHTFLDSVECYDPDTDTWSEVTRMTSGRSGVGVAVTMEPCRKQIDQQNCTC

inhibition, inactive:
CCC(C)(C)c1ccc(Oc2ccc(NC(=O)COC(=O)C3=COCCO3)cc2)cc1 1.96%
Cc1nc(CN(C)C(=O)CC2C(=O)NCCN2Cc2ccc(F)cc2)cs1 (stereo unspecified) -0.6%
Nc1ccccc1SC(C[N+](=O)[O-])c1ccccc1 (stereo unspecified) -4.52%
CN(C)c1ccc(C(=S)N2CCN(C(=S)Nc3ccc(Cl)cc3)CC2)cc1 1.08%
COc1cc(NS(=O)(=O)c2ccc(NC(=O)CN3C(=O)c4ccccc4C3=O)cc2)ncn1 -2.44%
Cc1noc(C)c1COC(=O)Cn1c(C)nc2ccccc21 1.41%
O=C1c2ccccc2S(=O)(=O)c2cc(N3CCN(c4ccccn4)CC3)ccc21 3.87%
Cc1nnc(SC(C)C(=O)Nc2ccc(S(=O)(=O)NC3CCCCC3)cc2)s1 (stereo unspecified) -0.0585%
CC(C)(C)c1ccc(CCC2OCC(CN3CCOCC3)O2)cc1 (stereo unspecified) 3.61%
CCN(CC)CC(=O)Nc1nn(-c2ccccc2)nc1C(N)=O -0.843%
O=S(=O)(c1cccs1)N1CCN(CCOc2ccccc2)CC1 -5.25%
Cc1c(C(=O)NC(=S)NCc2cccnc2)oc2ccccc12 -0.251%
CCOC(=O)C1(Cc2ccc(Cl)cc2)CCN(C(=O)C2=NNC(=O)CC2)CC1 0.91%
COc1ccc(NS(=O)(=O)c2cc(NC(=O)CC(=O)c3ccc([N+](=O)[O-])cc3)ccc2C)cc1 -4.68%
O=S(=O)(Nc1ccccc1)c1ccc(NS(=O)(=O)c2cccs2)cc1 -1.45%
COc1ccc(N2C(=O)C(O)C2c2ccc(C)cc2)cc1 (stereo unspecified) -3.41%
Cc1ccc(S(=O)(=O)N2[C@@H](c3cccc4ccccc34)C(C(=O)O)=C[C@H]2C(C)(C)C)cc1 6.06%
Cn1nc(-c2ccccc2)c(CSc2cccc(Cl)c2)c1Cl 1.6%
CCCC(NC(=O)c1ccccc1)c1nc2ccccc2n1Cc1ccc(C(=O)OC)o1 (stereo unspecified) -2.49%
COc1ccc(OC)c(S(=O)(=O)Nc2ccccc2F)c1 -3.36%
O=C(Cc1ccc(Cl)cc1)NCc1nc(-c2ccccc2)no1 -0.917%
Cc1ccc(CNC(=O)C2(C(F)(F)F)C/C(=C\Cc3ccccc3)CCCO2)o1 (stereo unspecified) -4.24%
O=C(c1c(F)cccc1Cl)N1CCN(S(=O)(=O)c2ccc3c(c2)OCCCO3)CC1 -0.841%
CCCCCNC(=O)C1c2ccccc2Oc2ccccc21 -1.43%
S=C(Nc1cccnc1)Nc1ccccn1 0.955%
CCOc1cc(C2C(C(=O)OC(C)C)=C(C)NC3=C2C(=O)CCC3)cc([N+](=O)[O-])c1O (stereo unspecified) -4.98%
Cc1nonc1C1CCCN1Cc1nc(-c2ccc(F)cc2F)oc1C (stereo unspecified) -5.07%
COc1ccc(C2/C=C\CN(S(=O)(=O)c3cccs3)CC(=O)N2Cc2ccc(F)cc2)cc1 (stereo unspecified) -0.104%
COc1ccc(CCNCC(O)Cn2ccc3ccccc32)cc1OC (stereo unspecified) -7.66%
CC1(C)CC(=O)C(C2=NC(C)(C)Cc3ccccc32)=C(O)C1 -1.79%
CC(OC(=O)c1ccccc1OCc1ccc(Cl)cc1)C(N)=O (stereo unspecified) -6.61%
O=C(NCCS(=O)(=O)NCc1ccc(Cl)cc1)c1ccccc1 -4.29%
Cc1cccc(NS(=O)(=O)c2ccc(C)c(C(N)=O)c2)c1 -6.17%
COc1ccc(CNCCCO)cc1OC -3.09%
OCCC1CN(Cc2cccc(O)c2)CCN1CCc1ccccc1 (stereo unspecified) -6.53%
COC(=O)C1=C(C)NC2=C(C(=O)c3ccccc32)C1c1ccc(-c2ccc(C(=O)O)cc2)o1 (stereo unspecified) -21.3%
O=C(NC(=O)N1CCSCC1)c1c(Cl)cccc1Cl -0.262%
CSCC[C@H](NC(=O)NCCc1ccc(F)cc1)C(=O)O 1.87%
C/C(=N/NC(=S)Nc1ccccc1)c1ccc2c(c1)OCO2 -4.81%
COc1ccccc1C(=O)NCCn1cc(SCC(=O)NCc2ccco2)c2ccccc21 -4.2%
O=C(NCc1cccs1)C1CCN(S(=O)(=O)c2ccc3c(c2)OCCO3)CC1 -2.29%
O=C1CC(c2ccccc2)C(c2ccccc2)=NN1 (stereo unspecified) -8.87%
Cc1nn(C)c(C)c1Sc1ccccc1N -2.63%
CCOCCc1c(O)nc(SCC(=O)NCc2ccco2)[nH]c1=O -1.62%
Cc1ccc2c(c1)N(CC(=O)N1CCC(C)CC1)C(=O)c1cccnc1O2 -0.762%
CC(C)C[C@H](NC(=O)C1CCC(CNC(=O)[C@@H]2CCCN2C(=O)OC(C)(C)C)CC1)C(=O)O (stereo partly specified) 0.427%
O=C(NCc1ccncc1)C(=O)NCc1ccco1 -3.77%
c1ccc(-c2cn3c(n2)CCc2ccc4cccnc4c2-3)cc1 0.967%
Cc1nc(SCC(=O)NC2CCCCC2C)c(C#N)c(C)c1C (stereo unspecified) -1.86%
CC(=O)Oc1ccc(C(C)=O)c2c1OCCO2 -3%

inhibition, active:
CCCN(CCC)C(=O)C1c2ccccc2Oc2ccccc21 56.3%
COc1ccc(Nc2nc(-c3cccnc3)nc3ccccc23)cn1 20.8%
O=C(NCCOCc1ccc(Cl)cc1)c1ncn[nH]1 18.3%
CCCC1OC23CCCCC2C(C#N)(C#N)C1(C#N)C(=N)O3 (stereo unspecified) 20.6%
COc1cc(OC)c(S(=O)(=O)Nc2ccccc2C(=O)O)cc1S(=O)(=O)Nc1ccccc1C(=O)O 15.6%
COc1ccc(C2c3ccc(O)cc3Oc3ncn(CCCO)c(=N)c32)cc1OC (stereo unspecified) 28.8%
